Values without a mark were called inactive.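 How the source made its calls: active = MAPPIT score above the 99th percentile of random reference set scores in the same batch; inactive = at or below it.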
Legend:
Test in all cases: MAPPIT interaction score (arbitrary units); higher = stronger binary interaction signal, active = hit call of the paper
[1] = target: laza; settings: MAPPIT configuration: N-N; pair source set: screen_2
[2] = target: mei-P22; settings: MAPPIT configuration: N-N; pair source set: screen_2
[3] = target: mod(mdg4); settings: pair source set: Lit-BM-16
[4] = target: su(Hw); settings: MAPPIT configuration: N-C; pair source set: Lit-BM-16
[5] = target: mal; settings: MAPPIT configuration: N-N; pair source set: Lit-BS-16
[6] = target: otp; settings: MAPPIT configuration: N-N; pair source set: screen_2
[7] = target: mnb; settings: MAPPIT configuration: N-N; pair source set: Finley_Y2H
[8] = target: msd5; settings: MAPPIT configuration: N-N; pair source set: Curagen_low_conf
[9] = target: mira; settings: MAPPIT configuration: N-C; pair source set: Lit-BM-16
[10] = target: nos; settings: pair source set: Lit-BM-16
[11] = target: lola; settings: pair source set: RRS
[12] = target: lwr; settings: MAPPIT configuration: N-N
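Further: HEK293T cells with Epo stimulation, STAT-responsive firefly luciferase reporter, fold induction versus unstimulated cells divided by the larger fold induction of two negative controls lacking either bait or prey.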

B1: Es2 (protein)
chain: MSATTRTPATPGTPGTPGSLAMEVARVQNSALAEFKKPTAMVRHKNKPKILTEEKYIEEMSKIIQRDFFPDLERLRAQNDYLDAESRRDFVQMAEIRERYSLGRISGTGRSTSRRNNAMSPATFETPVSQAKCSNTPLPNSRATDTPFSTDGSEKSDAEGRDTTAKLSLDAFLQKYTSEDNQSFQEIIETAEAKLRQKYAVLYNHEKLSAEQLQRALMLPSIETQFEEPDPLRKIETWNYTNMNSIMYVPDGVEYTEEERVQLAERKQSIQHNATRLPDEAKHREMDTKKLNDEVPQNGAGGATATPKVRGFDLLRSPSPRPGEAFSPIMTWGEIDGTPFRLDGGDTPLRPTQGPSFRINENSRRENIAIALAERVSERMRNQKQMALDTARRNIGSPLIRTNMERLASMSPAAQLLATGKLGIRGTPRLRHTPSPMSGRKRKVTPGVVRSTNTPILGEPKPKQQAKISTPAKNVTIDTGSTLTDDLLKIPTKRRTAADFF
Q: How did the MAPPIT interaction score [1] turn out when B1 was run?
A: 0.373

B2: mei-P22 (protein)
chain: MDRTTVVPSPASTYCSFMGGSQHSPLRRSQRLIDKENRDLQKIPPKSLSPQLFGNTEDDYSELLLQQGKVVHLKPAAKLVPVRSSDNLVHLGSRDKVVPLKTSNRIVHLKPPYKIIHLKSLDEVEKTVKKKNNIQKEVHQRNSQRRSIQCTPKKRGRKPKQPAKKLQSRISTDQLGSTPSPSKLPAKYPAHFVHQLPPAEDSSCATRRRSLSAPAMQLSDLSLTPDEIQTPERRGEIVNKSPSDLDSDVSLNFSLSDSIGEIFGTKDISSILTMQRPRQYILLEEHLPTLATMLNVDLERLRCVLDITQGLSHEQILRFPIKHEEDELEVP
Q: Which MAPPIT interaction score [2] does the source give for B2 here?
A: 4.86 (active)

B3: Cp190 (protein)
chain: MGEVKSVKVDNWGVFFLQKLQNFFNKTDYCDLTLQFRDNSQLKVHRLVLSACTDYFNVLEQTCEIVDDALIMPNEFQADVVVPIVNFMYTGTLEFELKMYGKLLRTAKEMNMTVLLKLLEAHRRTMENVNRQQRPPSPKGIRRRTVGQPSSGLPQQRVLGPSPQSRNVATPIAQRANTQRGSTGNTMSRTSGGSNRSPYGDSSNVKQEPTSPFEQLRKGYNNNKRPAQTSLLSPPSKKPSLEEVKEFAEQQRMRKQIAAEYGDNDPEYDGGMLYDDVHAGDDDDDDMPPQPSTSKQQSPQGTQTQLEHGSTTIILKQDSPSQTPTIIVKDSSNAKLNHTKIIAEVLRQYPHIVKGHKNIKLKIMPNTPAAPTEKSAPATVKPPANQSSATTSPHKKLHVSFKADKSTPLITAQQKAASSQQKSGTSQTTGNQGTGANPPANTAAAQKRRIDSKTMHALIAQGAENTTGPWLCLRCGVNGRPISIPSYRGFRRHLINTHKETIDPALCEHCGWRSVNNRELHFHMYMEHQTKSLLYTFAECALCNQSYRTKGELEAHINEVHTDDNKQQCIYCNKVFEQELQLYRHMKSYHKEQALEDGIIDETDEEFLGSQDEEEEAEGDEEQEPEQTGKVRILSDISLPATSAITVQQAQQEQLQEEDVEQVQQEVKFVGADGNEVELTDEQRKEILSQLNQQQAGATAGGVVMVLSEPEAEHVKQETDEKSLAGTEEEYDDSQIYSELGAADSVESAKKNIADESKESIDNLEWAENLIAESEEQSNKEPKSDKPRDDISEKLKELTGDWTEDENDDDVDDKPATAELASELANKDPEPTVHEEEDDIDLALQSLHKGPEEATEEKASEESVTSADDAVDAVPNINSQPEKMDVDSEAADEKASKAEVQIKKEAELENDQEEFIKEDSPIPHSDSVAELREAVTASEGEDDVHLEADNIRKELLDELIAEAEKPDQEKDIVQSEENATTEALDRSVTDEDDLVPPTQVSTEQMEIDEPAAEKAAENNEDTRTADEKEAVEDKPNQTQDVTTAEKPTLESAKAGDEATSGEAASVDKVKSLISEWGDDDEDEDENGVSAAAKEEL
Q: B3 was tested. Which MAPPIT interaction score ([3]; MAPPIT configuration: N-C) did it give?
A: 2.63

Q: And the MAPPIT interaction score ([3]; MAPPIT configuration: N-N)?
A: -0.119

Q: And the MAPPIT interaction score [4]?
A: -0.381

B4: cN-IIIB (protein)
chain: MGFDEKREPTGGRLRLQDIPALTQDHCRMRDPAEVERIINEFVIGGPERMQIVSDFDYTITKQRTEDGGAVPSSFGIFNACQSLPENFKAETDKLYHKYRPIEIDPHMPIAEKVQYMIEWWTKSGELTSGFPFDQSEIDQIASKYTHALRDRTHEFFADLQRLGIPTLVFSAGLGNSVVSVLRQANVLHPNVKVVSNFLQFRDGLLDGFQQPMIHTFNKNETVLNETSEYYDLVHTRDHIIVMGDSIGDADMASGVPASSHIMKIGFLFDHVEANMKKYMDTFDIVLVDDQTMDVPRTLLSLIEKQHKLNLEAPKQSSL
Q: Which results are given for B4?
A: MAPPIT interaction score [5]: 1.36; MAPPIT interaction score [6]: -0.311

B5: CG6153 (protein)
chain: MPHGHSHDHGGCSHEASDVDHALEMGIEYSLYTKIDLDNVECLNEETDGQGKSVFKPYEKRQDLSKYVESDADEELLFNIPFTGNIKLKGIIISGANDDSHPNMVKIFKNRPRMTFDDARAKPDQEFQLTRDARGEIEYSPKVVTFSSVHHLSLYFPSNFGEDITRIYYIGLRGEFTEAHYHGVTICNYESRANAADHKEKAFDGVGRAIQ
Q: For B5, which MAPPIT interaction score [7] is on record?
A: 1.74

B6: lobo (protein)
chain: MPKVLFQKYKKVVSNIDPSRYSAKFKEIDEQRRSQGSESDFADEMEGEFEAEMEEMGSSEFSLSEGEPSLNIGKIDLSFPETVEEFENSPQCYPPSYYTLSPKERLLLLYAENFRKQLVLSYPKRRAMVLALPNECKVQKFVCTTIRPTAFIYTQLISSVEEIAKFVADFIQYEPLQDPINLPNRLISPETLLRKRKGNSYEMATLLVSMLIGAGHPALVVSGVAREETILNDQLAVPYPYPIVEVEVEEVKPKVEKPGQKYKLRGLPDLKSHLEEDMAEVHRQKEAEEKRIQDEIIRKQMEDLELLAVDRYHYRRSHAWVVIINNAPWSVKPKTTYTDVNGDVVEAPPTAIFIEPSTGFICETGCKQYILVDSIWNEYNYYVCKQKHQRVSELRWDLRDTKDWEHMLPGEPPEMRIYKMASDENVADEERDISEEKHLDCIGSWVERLHIGLADFEQRFPSSEKKIQYKGAIHERFSPYSQRDGKVMQLTIFNNDECTIPKVRYEYYENRSDLMRHVKYTYATDQFEEIFNKGRNDSLKSIEYFSDPSQQRKVHFFSASRIDSLELMVVEPGSLILHYKDRSDKCWYKEFEFTPAGNVLKKVTEKFLKASANDVCSNDIATRTFLFQQNKIVLKFHYTFGALTATVVEFTKPPRPDYGKELIYDEKLTKIYKANPLDPTRTNLELYRLLCEQLQYEDHLRKNFEKIFEDINNVFDLRKSEKAEPKLKFSIFDPLRNGAARAIRMRQFEEEEELKKEIASKPADFLAPYLVPYKHQEELTPEQSQNAYNACLNDLKSRFVSLLNNLQRHYEDLTSESKSLNRFLNKFENQFNNYDYKRLVQQSKDLELNKRMVQQRLTLTHEESQKKYEVVKNSLLKDPRLNFKKDDLARRASETSK
Q: How did the MAPPIT interaction score [8] turn out when B6 was run?
A: 2.32

B7: brat (protein)
chain: MASSPTPSLDSMRGGANSIESYEHAGYLSDSPLTLSGSSPPASDSAICSDEYTGGSSVKSRSEVTVINGHHPISASVSSSSSASSSSCSSSSSSSSSSSSSSSSTSGLSGCGSTSSSVISANNVASSNGPGVIGSNLQSSNNGGNSGISSLVVGAGKGSNSSSNSSSSNTSANGSPPRCTACKSKCSDAVAKCFECQSYLCANCVTAHEFMHCFNGHNVCLIKGFEASTTGTPLSVGSPSNNPASNEFKYASSLTMMLQQQQQLDSQQQQQQQQLLPAQPMSQLSKIVLAAAAQANSQEQQREDSIYGSLHPQQQQQQQQQQQRQLFCPRHKQELLKFSCRTCCILVCKECIVLEHSTGLHELENVQSPGMTTSTGSTANESALQTLLADMRGKIGEIVGIAGNSDQNLTKVKLQYQKAHNELNETHQFFASMLDERKTELLKELETLYTAKVNSNNSWQQRSRDLIDKGLATCEAVERSPAPPSSLLTEALLLRKSLEQQLQTGIQEMQLPFEIEFMSNYQSIQAGVRNTFGYIRANSSDGGPTGMSLTSNGHGKQPPIARPTQSASNSSASSAGSGHHGHHQQSHHHGHHNHHQTAHHQQLQAQSSLHGLGLGLSGASLLDSSSSAGGAVGAFSNGGLLLGGRDRNALAVEQHFGELMPKRGGGGYTGSNGSATSAVAHYNPYEKWSNGGSDNLFSSVTSGVSGSSAVADAFASLSAVGGSVVSGAGAGGSTVSSESLLDLTNKLLSATIYPPKSQIKRQKMIYHCKFGEFGVMEGQFTEPSGVAVNAQNDIIVADTNNHRIQIFDKEGRFKFQFGECGKRDSQLLYPNRVAVVRNSGDIIVTERSPTHQIQIYNQYGQFVRKFGATILQHPRGVTVDNKGRIIVVECKVMRVIIFDQNGNVLHKFGCSKHLEFPNGVVVNDKQEIFISDNRAHCVKVFNYEGQYLRQIGGEGITNYPIGVGINSNGEILIADNHNNFNLTIFTQDGQLISALESKVKHAQCFDVALMDDGSVVLASKDYRLYIYRYVQLAPVGM
Q: With B7 as the binder, how does the MAPPIT interaction score [9] read?
A: 1.62

Q: And the MAPPIT interaction score ([10]; MAPPIT configuration: N-C)?
A: 0.0947

Q: What about the MAPPIT interaction score ([10]; MAPPIT configuration: N-N) of the same binder?
A: 0.243

B8: CG3262 (protein)
chain: MERLLINTIWRSYATKLTGSQVKLMARGLPKKQPIIGVQDIIVVASGKGGVGKSTVAVNFACSLAKLGKRVGLLDGDIFGPTIPLLMNVHGEPVVNDKNLMIPPQNYNVKCLSMGMLTPVETSVIWRGPLVMSAIQRLLKGTDWGLLDVLVIDTPPGTGDVHLSLSQHAPITGVILVTTPHTAAVQVTLKGASMYEKLNVPIFGVVENMKYTICQNCNQRLEFFKDSRISSLPRKLISLPLDSRIADSNESGVPVVIKYPDSKYSYLFTQLAEEITQILNEQRCNQNQNNSAH
Q: What does the source list for B8?
A: MAPPIT interaction score ([11]; MAPPIT configuration: N-C): 0.425; MAPPIT interaction score ([11]; MAPPIT configuration: N-N): 0.0633

B9: CG12259 (protein)
chain: MAHYKGAASEAGRAAQLMKKREIQQQEIEFRKKKIEEELKLDKIENKFATHYDAVEQQLKSSTIGLVTLDEMKAKQEDIVREREKKLAQKKDEKDREKQRALEAIQAEKNKQKRQIQALSFNLDDDEEEEEEDDEDHDKKQLKIKQEDQPKPKWTEIKEDILPIKKKKICKNPDVDTSFLPDREREEQENRLREQLRQEWVMQQAELKDEDISITFSYWDGSGHRRNVLMKKGNSIYQFLQKCLELLRKEFIELKTVMADQLMYVKEDLILPHHYSFYDFIVTKARGKSGPLFQFDVHDDVRMISDASVEKEESHAGKVLLRSWYERNKHIFPASRWEPYDPTKSYDKYTIKDKDKSKK
Q: B9 was tested. Which MAPPIT interaction score ([12]; pair source set: Finley_Y2H) did it give?
A: 0.18

B10: pcs (protein)
chain: MSSAEDGELDPQIQIELENLNSATDEINKLEIELEEANSTFRILLNESTRRLKVSSKKLGNCIEKARPYYEALDKAREAQIECQKAAVKFQRANEIHAAAKETVALAEQRFMSNSHEWQFDNAWQEMLNHATQKVMDAETQKADCHAEHQRLTKLFNAAEQKLQQLEDRFRRSINKSRPYFEEKQVCQDQLQTQKNRIQELQQQVAGAKSTYSTALRNLERISEDIHRQRGDFPTPPGPREPGVGAELNSPTSSALPSLPDFQLELEKCDYPSIAGSQMSLGAKTPQAAAETEDEEDACDYDETGAGELRGVVDERDLEALRQKVKILAVRPIEGGDGQQQNDVWEHELKATVDKLDHLMMLKETAKRQQTNRLKSTEQRPDSLGAEALKRHCDVVEVKVTSCATTASLPVTPHHQLNHLAPPTPIKKLQQQLAPLPSVNVSMRELPLLARLSNELLDRSSAAFGGVRKTLRRRSLE
Q: How did the MAPPIT interaction score ([12]; pair source set: Curagen_low_conf) turn out when B10 was run?
A: -0.177

From the supplement of paper PMC10105736
